Measurements: PubChem BioAssay AID1159607 (Small Molecule Screening Facility, UW Madison, 2016)
“And” between values parts separate entries of the source, which are not always exact repeats. Equal entries are not always repeated. Screen size: about 70,000 compounds; about 400 (0.57%) were called active. This is one part of a sample in which actives are shown more often than they occur. No stated cut-off is given here; in the data, active means FP signal below about 40; inactive means the rest.

Tested on: RMI core complex (RMI1/RMI2) binding to FANCM MM2 peptide, human
Test: disruptors of RMI1/RMI2 association with MM2 peptide – biochemical, fluorescence polarization, human, primary screen (AID 1159607)
Details: RMI core complex with F-MM2 peptide, at 33 µM, stronger effect = lower value

SMILES | FP signal (polarization)
COc1ccc2c(c1O)-c1cccc3c1[C@@H](C2)N(C)CC3 | 57 (inactive)
c1cncc(OCC2=NCCN2)c1 | 51 (inactive)
CC12CCC3C(CCC4CC(O)CCC43C)C1C/C(=C\c1ccccc1Cl)C2=O (stereo not given) | 62 (inactive)
CSC(=NCc1ccccc1Cl)N/C(N)=N/[N+](=O)[O-] | 58 (inactive)
NCC(O)c1ccc(O)cc1 (stereo not given) | -18 (active) and 54 (inactive) and 46 (inactive)
CC(=O)O[C@H]1CC[C@@]2(C)C(=CCC3C2CC[C@]2(C)C(=O)CCC32)C1 (stereo not given in full) | -6 (active)
CC(=O)NS(=O)(=O)c1ccc(NC(=O)c2cccn(Cc3cccc([N+](=O)[O-])c3)c2=O)cc1 | 51 (inactive)
CC(=O)NBr | 53 (inactive)
CNC(=O)O/N=C\C(C)(C)SC | 58 (inactive)
CN1CCc2cc3c(cc2[C@H]1[C@@H]1OC(=O)c2c1ccc1c2OCO1)OCO3 | 67 (inactive) and 61 (inactive)
